Pf growth 48h – P. falciparum growth inhibition at 48 hours (one generation) | 5.9% of 310,000 active | P. falciparum luciferase growth in erythrocytes, 48 h | AID 504832 | Potency, µM (highest dose often 28.7 µM), for inactives: at the highest dose activity change, negative = inhibition, actives largely listed as inhibitors; further: potency means the concentration at half of the fitted maximal effect; on the % scale 0 is the no-effect control and ±100 the full control effect
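Here the parasites carry a stable luciferase gene and grow inside erythrocytes in Albumax-based RPMI medium with compound for one erythrocytic cycle. Activity is scored as loss of luminescent signal.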
NS1 inh – influenza NS1 inhibition | 0.4% of 270,000 active | Potency, µM (highest dose often 46.1 µM), for the others: at the highest dose activity, positive = more growth; calls by dose curve; further: potency means the concentration at half of the fitted maximal effect; actives are rising curves; nearly all actives have a fitted effect of over 50% in size
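OD600 was taken as the measure of yeast growth restored by compound in an NS1-expressing S. cerevisiae strain. Cells had been washed out of glucose medium and diluted 1:100 into galactose -URA medium, pH 6.0.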
Shiga toxin inh – inhibitors of Shiga toxin in Vero cells | inhibition, % at 38.7 µM | 9.2% of 290,000 active | Vero cells, Shiga toxin protein synthesis inhibition reporter; in the data active means inhibition mostly above about 28%, no sharp cut-off; inactive means mostly below about 43%; further: 0% is about no effect
Pf growth 96h – P. falciparum growth inhibition at 96 hours; P. falciparum luciferase reporter growth, 96 h; Potency, µM (titrated, usually from 28.7 µM), without a hit: top-dose activity change, negative = inhibition, most hits filed as inhibitors; 6.9% of 320,000 active; AID 504834; further: potency means the concentration at half of the fitted maximal effect; on the % scale 0 is the no-effect control and ±100 the full control effect
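Parasite growth measured via integrated firefly luciferase reporter in P. falciparum. Infected erythrocytes at 2% hematocrit, 0.05% parasitemia final were treated 96 hours at 37 C under 5% CO2, and luminescence was read.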
Cycloheximide cs – counter-screen hit for Shiga toxin inhibitors, cycloheximide. cell reporter, cycloheximide protein synthesis inhibition counterscreen. max response, %. 12% of 300,000 active; in the data active means max response mostly above about 13%, no sharp cut-off; inactive means mostly below about 14%; further: read at 38.3 µM for the half of the compounds with a filed dose; 0% is about no effect
* = called active by the depositor; i = inactive; u = inconclusive; x = no result given; + = active, no number; [ ] = remark or other dose. Compounds with a hit are over-represented: about 21% of the library has one in this group of screens. Unless noted, the call rests on the fitted dose curve; in most records, active means well fitted inhibition curve with a large enough effect; inconclusive means small, poorly fitted or top-dose-only effect, or another doubt; inactive means no such curve, though single readings can be large or run the other way.

SMILES	Pf growth 48h	NS1 inh	Shiga toxin inh	Pf growth 96h	Cycloheximide cs
COc1ccc(CN(C(=O)CSc2nnc(-c3ccc(F)cc3)o2)c2ccc(F)cc2)cc1	-22.6%	-20.3%	-4.1	-1.5%	-5.8
CCCCOc1ccc(C2(C)NC(=O)NC2=O)cc1 (configuration not stated)	7.8%	12.5%	10.2	-2.7%	-0.8
Cc1nc(C(=O)N2CCc3c([nH]c4ccccc34)C2c2cc(F)ccc2F)cs1 (configuration not stated)	10.4µM*	-9.2%	39.9*	28.2%	24.1*
O=C(COc1cccc2ccccc12)N1c2ccccc2CCc2ccccc21	10.4µM*	-13.0%	-21.2	u	-2.3
CCOc1ccccc1NC(=O)c1cc(SC)ccc1Cl	-10.3%	-4.6%	-8.8	14.1%	-1.9
CCNc1ccc(S(N)(=O)=O)cc1[N+](=O)[O-]	-12.0%	20.6%	-3.9	11.7µM*	-3.5
CCOC(=O)C1CCCN(Cc2ccc(OCc3ccccc3)c(OC)c2)C1 (configuration not stated)	-48.3%	-12.9%	x	13.1µM*	18.1*
S=c1nc(SCc2ccccc2)[nH]c2ccccc12	-5.8%	x	11.2	1.65µM*	8.6
CC1(C)CC(=O)C2=C(C1)NC(SCC(N)=O)=C(C#N)C21CCCCC1	u	3.8%	9.6	0.165µM*	-1.0
Cc1cc2nc(SCC(=O)Nc3ccccc3C(=O)O)[nH]c2cc1C	78.5%	x	37.5*	u	14.6
Cc1nc(-c2ccc(C(=O)O)cc2)cs1	13.1%	-148.5%	15.3	13.4%	1.2
COc1ccc(-n2c(SCC#N)nc3c(sc(=S)n3-c3ccccc3)c2=O)c(OC)c1	-27.9%	13.9%	-6.6	16.3%	10.5
CSc1cccc(NC(=O)C(C)Sc2ccc(C)cc2)c1 (configuration not stated)	x	-3.8%	4.5	u	9.3
CN(C(=O)Nc1cccc(C(F)(F)F)c1)C1CCCCC1	20.4%	0.7%	16.9	45.5%	-2.8
Fc1ccc(/C=N/Nc2nnnn2-c2ccccc2)cc1	4.7%	-5.8%	-5.6	8.28µM*	-1.8
Cc1ccc(NC(=S)NCc2ccccn2)cc1	5.2%	-14.0%	108.2*	40.5%	38.2*
CN(C)N=Nc1nc2c(c(=O)n(C)c(=O)n2C)n1CC1CO1 (configuration not stated)	-0.3%	2.0%	-4.6	-5.6%	-0.6
CCc1cc2ccc(C)cc2nc1SCC(=O)Nc1c[nH]c(=O)[nH]c1=O	5.0%	x	-7.4	41.7%	0.7
CC(C)Cc1nnc(NC(=O)C2CC(=O)N(c3ccc4c(c3)OCCO4)C2)s1 (configuration not stated)	-9.3%	x	x	-29.0%	x
CNC(=O)c1cc(C(=O)c2ccccc2C(F)(F)F)c[nH]1	-6.6%	3.0%	-13.1	0.7%	-1.7
COc1ccc(C)cc1S(=O)(=O)Nc1cccc(-c2ccc(N3CCCCCC3)nn2)c1	-4.7%	8.5%	26.7	u	20.1*
COc1cc(OC)c(OC)cc1/C=C1\Oc2cc(OCC(=O)N3Cc4ccccc4C[C@H]3C(=O)O)ccc2C1=O	u	-12.8%	19.2	u	-2.4
Cc1ccc2nc(SCC(=O)Nc3ccccc3N3CCOCC3)c(C#N)cc2c1	7.38µM*	0.9%	7.8	u	1.5
O=C(Nc1cc(S(=O)(=O)N2CCOCC2)ccc1N1CCOCC1)c1ccc(Cl)nc1	-16.7%	-3.4%	-12.9	-26.3%	-1.0
Cc1ccccc1N1CCN(C2=NC(=O)/C(=C/c3cn[nH]c3-c3ccccc3)S2)CC1	2.7%	18.8%	7.9	u	4.5
SMILES	Pf growth 48h	NS1 inh	Shiga toxin inh	Pf growth 96h	Cycloheximide cs
Nc1nc(-c2nonc2N)no1	16.5%	x	-6.1	20.6%	-1.0
CCOC(=O)C1=C(O)CSC1=Nc1ccc(Cl)cc1	10.4µM*	-4.5%	20.9	10.4µM*	6.2
Cc1ccc(C)c(NC(=O)CCc2nnc3ccc(N4CCCC4)nn23)c1	0.5%	19.3%	-4.5	u	-10.3
O=C(N/N=C/c1ccc(-c2ccccc2C(=O)O)o1)c1cccs1	24.3%	12.0%	48.8*	77.7%	33.3*
O=C(O)/C=C/C(=O)Nc1cc(F)ccc1F	-1.0%	1.7%	-13.9	-1.2%	-1.5
COc1ccc(-c2noc(C3CCCN(C(=O)c4cccc(C)c4)C3)n2)cc1 (configuration not stated)	-14.7%	-24.1%	x	34.0%	-3.3
Fc1ccccc1NC(=S)N/N=C/c1ccccc1Br	95.3%	-0.6%	70.2	x	22.2*
CC(C)(C)c1ccc(C(=O)N/C(=C\c2ccco2)C(=O)Nc2ccccc2C(=O)O)cc1	12.7%	u	60.4*	12.3%	30.7*
CSc1nsc(SCC(=O)Nc2ccc(Br)cn2)n1	12.2%	-7.8%	77.7*	44.1%	28.5*
CC1CCCCN1C(=O)CSCC(=O)Nc1nc(-c2cccs2)cs1 (configuration not stated)	-11.7%	-31.2%	37.1*	u	23.9*
CC(=O)Oc1ccc(C(=O)Cc2ccc3ccccc3n2)c(O)c1C	52.2%	25.0%	+	163.2%	26.2*
CCN1CCN(c2cc(C)c3cc(NC(=S)NCCCN4CCc5ccccc5C4)ccc3n2)CC1	7.38µM*	x	27.3	u	-11.0
CC(=O)N/C(=C\c1ccccc1)C(=O)OCc1cc(C)ccc1C	13.2%	3.6%	26.7	-3.7%	-1.9
COc1cc(NC(=O)CSc2nc(C3CC3)nc3ccccc23)cc(OC)c1	-8.7%	-9.9%	-8.5	0.0%	-5.0
CN(c1ccccc1)c1nc(N)c([N+](=O)[O-])c(Nc2ccc(F)cc2)n1	-16.3%	0.1%	-4.6	-0.2%	6.8
Fc1ccc(OCCCCCn2ccnc2)cc1	-24.1%	2.0%	-12.6	4.15µM*	-1.7
Cc1ccc(/C=C/C(=O)c2c(C)cc(C)[nH]c2=O)cc1	u	6.2%	-13.6	u	-2.9
O=C(O)c1ccc(N/N=C/c2cccc(F)c2)cc1	213.6%	-24.7%	69.4*	267.4%	81.0*
CCCN(CCO)Cc1ccc(F)c(Br)c1	9.6%	-9.1%	-7.8	-5.2%	2.7
COc1ccc(Nc2nc(N)nc(CSc3nccn3C)n2)cc1	0.0%	3.1%	73.2*	-18.2%	35.9*
COc1ccccc1NC(=O)c1cccc(S(=O)(=O)N2CCN(Cc3ccccc3)CC2)c1	u	x	x	11.7µM*	x
CC(C)Nc1oc(-c2cccc3ccccc23)nc1C#N	u	-14.1%	84.3*	-24.2%	30.0*
Cc1ccc(S(=O)(=O)N(CC(=O)N(C(C)C)C(C)C)C(=O)N2CCN(C)CC2)cc1	19.7%	-0.6%	-2.0	27.0%	-3.3
CCOC(=O)C(/C=N/c1cc(C)nn1-c1ccccc1)=C(\C)O	x	-1.6%	-8.6	u	-2.7
CC(=O)Oc1ccc(-c2ccc(C(=O)Nc3cccc(S(=O)(=O)N4CCOCC4)c3)cc2)cc1	u	-19.7%	30.2	u	9.4*
O=C(NC12CC3CC(CC(C3)C1)C2)c1ccc(-c2cccc(Cl)c2)o1	2.7%	-4.3%	82.7*	u	35.0*
